The text below walks through data of PubChem BioAssay (NCATS).

Results filed as inconclusive are left out. The source made the active and inactive calls. Calls follow the shape of the dose curve; as a rule, active = well fitted inhibition curve with a large enough effect; inconclusive = small, poorly fitted or top-dose-only effect; inactive = no such curve, though single readings can be large or run the other way.
% is scaled to controls: 0 for no effect and ±100 for the full control effect; potency is read from the fitted curve at half-maximal effect.

The test has as its system Zika virus NS2B-NS3 protease (linked construct). Kind of test: Primary screen NINDS Rhodamine qHTS for Zika virus inhibitors (AID 1347160). Also: nearly all actives have a fitted effect of over 55% in size. To be noted: purified NS2B-NS3 protease, Rhodamine110 substrate fluorescence; series mostly up to 57.1 µM; activity change, negative = inhibition: at the top concentration. The source says:
Avindra Nath, Ph.D., National Institute of Neurological Disorders and Stroke (NINDS), Bethesda, MD
Radhakrishnan Padmanabhan, Ph.D., Georgetown University (GU), Washington D.C.
Zika Virus causes congenital defects, including microcephaly and is associated with Guillain-Barre syndrome, eningoencephalitis and myelitis in infected adult. […] Using a target-based approach, we hope to establish a screening paradigm to uncover novel, cell-active NS2B-NS3 protease (Zika Virus) specific inhibitors from NCATS' collection of small molecules using qHTS.
Four assay panel was created to identify potential Zika Virus inhibitors. Namely, (1) GU unlinked NS2B-NS3 AMC tagged protease qHTS, (2) GU unlinked NS2B-NS3 Rhodamine tagged protease qHTS, (3) NINDS linked NS2B-NS3 AMC tagged protease qHTS, (4) NINDS linked NS2B-NS3 Rhodamine tagged protease qHTS. Active compounds were re-acquired and re-screened to confirm inhibition. Inhibitors were further screened against various confirmatory and counterscreens in dose response format.
Early Translation Branch (ETB)
National Center for Advancing Translational Sciences (NCATS), Rockville, MD
National Institute of Health (NIH), Bethesda, Maryland
For the linked assay, Nath lab (NINDS) provided the purified linked NS2B-NS3 protease which is consists of hydrophilic domain of NS2B linked to the NS3 protease domain by a flexible (-[…]-) linker. Control compound aprotinin is obtained from Thermo Scientific (#78432; Waltham, Massachusetts). Rhodamine110 substrate ([N-Cbz]-Nle-Lys-Arg-Arg-Rhod110-Arg-Arg-Lys-Nle-[N-Cbz]) was purchased from either Genscript or Bachem.
1536-well Protease (Rhodamine110 Substrate) Assay:
Briefly, 3 microL of enzyme (25 nM final concentration), in assay buffer (10 mM Tris-HCl pH 8.0 with 0.01% Tween 20) were dispensed into a 1,536-well solid-bottom black plate (Greiner Bio One, Monroe, NC). Twenty-three nL of compounds (final concentration range 7.28 nM to 114 microM) or control Aprotinin (final concentration range 3.47 nM to 114 microM) were transferred via Wako Pin-tool (Wako Automation, Richmond, VA). Samples were incubated (room temperature, protected from light) for 15 minutes followed by a 1 microL Rhodamine110 substrate addition (1.5 microM final concentration). Plates were then immediately read on a ViewLux High-throughput CCD imager (PerkinElmer, Waltham, MA) equipped with FITC fluorescence optics (480(20) nm excitation, 540(25) nm emission), then incubated (room temperature, protected from light) for 15 minutes (~15% conversion). The change in fluorescence intensity over the 15-minute reaction period was normalized against no-inhibitor and no-enzyme controls and the resulting percent inhibition data were fitted to a 4-parameter Hill equation. Aprotinin was used as intraplate control.
On the technique in general: Quantitative high-throughput screening tests each substance at several concentrations.
As to `c1cc(N[C@@H]2CCNC2)nc(-c2cnc3ccc(-c4cn[nH]c4)cn23)c1`, the call was inactive.

Take `CN(C)CC(=O)N1CCC(c2ccc(NC(=O)c3ncc(C#N)[nH]3)c(C3=CCCCC3)c2)CC1`: the result was inactive.

As for `c1ccc2c(Oc3nc(Nc4ccc(N5CCOCC5)cc4)c4ncn(C5CCCCC5)c4n3)cccc2c1`, the “activity change, negative = inhibition” value was 69.4% (inactive).

Consider `Cn1cnc2c(F)c(Nc3ccc(Br)cc3F)c(C(=O)NOCCO)cc21`, for which the “activity change, negative = inhibition” value is 11.1% (inactive).

In the case of `CCc1nc(-c2cccc(C)c2)c(-c2ccnc(NC(=O)c3ccccc3)c2)s1`, the “activity change, negative = inhibition” value was 31.8% (inactive).

For `COc1ccc(S(=O)(=O)Nc2cccnc2Nc2ccc(O)cc2)cc1`, the “activity change, negative = inhibition” value was -4.17% (inactive).

In the case of `O=C(Nc1ccc(Oc2ccnc3[nH]ccc23)c(F)c1)c1cccn(-c2ccc(F)cc2)c1=O`, the compound was called inactive.

In the case of `N[C@H]1CN(c2c(F)cc3c(=O)c(C(=O)O)cn(C4C[C@@H]4F)c3c2Cl)CC12CC2` (stereo not given in full), the “activity change, negative = inhibition” value was -5.25% (inactive).

As for `Cc1ccccc1C(=O)Nc1ccc(C(=O)N2CCCC(O)c3cc(Cl)ccc32)c(C)c1` (stereo not given), the “activity change, negative = inhibition” value was 7.1% (inactive).

With `C[C@H]1[C@@H](OC(=O)CCC(=O)O)O[C@@H]2O[C@@]3(C)CC[C@@H]4[C@H](C)CC[C@@H]1[C@@]24OO3`, the “activity change, negative = inhibition” value was 5.23% (inactive).

`Cc1cncc2cccc(S(=O)(=O)N3CCCN(C(=O)CN)C[C@@H]3C)c12`: the “activity change, negative = inhibition” value was 19.1% (inactive).

Consider `CCOc1cc2c(c(F)c1OCC)C(=N)N(CC(=O)c1cc(N3CCOCC3)c(OC)c(C(C)(C)C)c1)C2`, for which the “activity change, negative = inhibition” value is 121% (inactive).

In the case of `CC1=C(C(=O)Nc2cc3cn[nH]c3cc2F)C(c2ccc(Cl)cc2F)N=C(c2ccnc(Cl)c2)N1` (stereo not given), the “activity change, negative = inhibition” value was -8.17% (inactive).

`CC(C)C[C@H](NC(=O)[C@@H](NC(=O)c1cccc(-c2ccccc2)n1)[C@@H](C)O)B(O)O`: the “activity change, negative = inhibition” value was 19.9% (inactive).

As for `CCc1ccc(C(=O)Nc2cc(CN3CCN(C)CC3)cc(C(F)(F)F)c2)cc1C#Cc1cnc2ccnn2c1`, the “activity change, negative = inhibition” value is 337% (inactive).

Take `O=C(Nc1cc2cc[nH]c2cn1)c1ccccc1`: the “activity change, negative = inhibition” value was 15.3% (inactive).

As to `Cn1cc(-c2ccc3ncc(Cc4ccc5ncccc5c4)n3n2)cn1`, the “activity change, negative = inhibition” value is -25.8% (inactive).

With `Cc1coc2c1C(=O)C(=O)c1c-2ccc2c(C)cccc12`, the Potency is 25.1 µM (active).

For the compound `CCN(CC)Cc1ccc2cc(COC(=O)Nc3ccc(C(=O)NO)cc3)ccc2c1`, the call was inactive.

For `CC(C)n1cnc2c(NCCc3ccc(O)cc3)nc(-c3csc4ccccc34)nc21`, the “activity change, negative = inhibition” value was -6.35% (inactive).

With `COc1cc(CCc2cc(NC(=O)c3ccc(N4C[C@@H](C)N[C@@H](C)C4)cc3)n[nH]2)cc(OC)c1`, the “activity change, negative = inhibition” value is 174% (inactive).

With `C=C(C)[C@@H]1CC[C@]2(C(=O)O)CC[C@]3(C)[C@H](CC[C@@H]4[C@@]5(C)CC[C@H](O)C(C)(C)[C@@H]5CC[C@]43C)[C@@H]12`, the Potency was 6.21 µM (active).

Consider `CCC[C@H]1C[C@H](C(=O)N[C@@H]([C@@H]2O[C@@H](SC)[C@@H](O)[C@@H](O)[C@@H]2O)[C@H](C)Cl)N(C)C1`, for which the compound was classed as inactive.

Take `FC(F)c1nc2ccccc2n1-c1nc(N2CCOCC2)nc(N2CCOCC2)n1`: the “activity change, negative = inhibition” value is 7.21% (inactive).

Take `C[C@H](O)[C@@H]1C(=O)N2C(C(=O)O)=C(S[C@@H]3CN[C@H](CNS(N)(=O)=O)C3)[C@@H](C)[C@@H]12`: the “activity change, negative = inhibition” value is 4.55% (inactive).

For the compound `Cc1ncc(-c2ccnc(Nc3ccc(S(C)(=O)=O)cc3)n2)n1C(C)C`, the “activity change, negative = inhibition” value was 13% (inactive).

Turning to `CC(C)c1cc(C(C)C)c(CC(=O)NS(=O)(=O)Oc2c(C(C)C)cccc2C(C)C)c(C(C)C)c1`, the Potency is 3.16 µM (active).

Turning to `N#Cc1c(C2CCNCC2)cc(-c2c(O)cccc2OCC2CC2)nc1N`, the “activity change, negative = inhibition” value was 99.1% (inactive).

On to `Nc1ccc(C(=O)Nc2cccc(-c3nc(N4CCOCC4)c4oc5ncccc5c4n3)c2)cn1`, for which the “activity change, negative = inhibition” value is -4.87% (inactive).

Turning to `CN1CCc2c(c3ccccc3n2Cc2ccc(C(=O)NO)cc2)C1`, the compound was called inactive.

With `CS(=O)(=O)N1CCc2c(-c3cnc(N)nc3)nc(N3CCOCC3)nc21`, the “activity change, negative = inhibition” value was 11.9% (inactive).

With `O=c1c(O)c(-c2ccc(O)c(O)c2)oc2cc(O)ccc12`, the Potency is 22 µM (active).

In the case of `CCCCOc1ccc(C(=O)Nc2ccc(F)cc2F)cc1`, the “activity change, negative = inhibition” value is 6.34% (inactive).

With `Oc1ccc([C@@H]2Oc3ccc(O)cc3[C@@H]3CCC[C@@H]32)cc1`, the “activity change, negative = inhibition” value was 1.63% (inactive).

Turning to `Nc1ccn(C2CO[C@H](CO)O2)c(=O)n1` (stereo not given in full), the “activity change, negative = inhibition” value is 16.4% (inactive).

Turning to `C[C@@H](Cc1cc2c(c(C(N)=O)c1)N(CCCO)CC2)NCCOc1ccccc1OCC(F)(F)F`, the “activity change, negative = inhibition” value was 33.6% (inactive).

For `Cc1cnc(Nc2ccc(CN3CCOCC3)cc2)nc1Nc1cccc(S(=O)(=O)NC(C)(C)C)c1`, the “activity change, negative = inhibition” value was -14.5% (inactive).

On to `OCCNC1CCCc2c1[nH]c1ccc(-c3ccccc3)cc21` (stereo not given), for which the “activity change, negative = inhibition” value was 412% (inactive).

In the case of `FC(F)(F)c1ccc(Nc2nc3ccc(Oc4ccnc(-c5ncc(C(F)(F)F)[nH]5)c4)cc3[nH]2)cc1`, the “activity change, negative = inhibition” value is -18.2% (inactive).

In the case of `CC(C)(N)c1ccc(-c2nc3ccccc3nc2-c2ccccc2)cc1`, the “activity change, negative = inhibition” value is 107% (inactive).
